# Tests used:
# Conditions in all cases: concentration: 1 μM, replicates: in singlicate; n = 1
# AXL = system: AXL
# BIKE = system: T1, BIKE
# T1 construct: gene BMP2K
# BLK = system: BLK
# BMPR1A = system: BMPR1A
# BMPR1B = system: BMPR1B
# BMPR2 = system: BMPR2
# BMX = system: BMX
# BRAF = system: BRAF
# BRK = system: T2, BRK
# T2 construct: gene PTK6
# BRSK1 = system: BRSK1
# 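Further: KINOMEscan kinase panel screen.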
SMILES,%Inh (AXL),%Inh (BIKE),%Inh (BLK),%Inh (BMPR1A),%Inh (BMPR1B),%Inh (BMPR2),%Inh (BMX),%Inh (BRAF),%Inh (BRK),%Inh (BRSK1)
CN1C(=O)C(Nc2ccccc2)=C(c2ccccc2)C1=O [SB-300079],0%,0%,23%,12%,0%,14%,0%,9%,0%,0%
OCCCNc1nccc(-c2c(-c3cccc(C(F)(F)F)c3)nn3cc(C(F)(F)F)ccc23)n1 [GW630813],0%,0%,33%,0%,0%,0%,13%,0%,0%,0%
O=C(NCc1cccs1)c1cc(C(=O)c2c(Cl)cccc2Cl)c[nH]1 [GW823670],0%,19%,28%,7%,0%,15%,0%,0%,0%,0%
CCCC(=O)Nc1n[nH]c2ncc(-c3cccc4ccccc34)cc12 [SB-642057],18%,28%,0%,12%,5%,0%,0%,0%,0%,0%

# Source: paper PMC5540273 (PLoS ONE, 2017)
